Laboratory results as given in PubChem BioAssay AID489012 (National Center for Advancing Translational Sciences (NCATS), 2010).
Results filed as inconclusive are left out. The source made the active and inactive calls. Calls follow the shape of the dose curve; as a rule, active = well fitted activation curve with a large enough effect; inconclusive = small, poorly fitted or top-dose-only effect; inactive = no such curve, though single readings can be large or run the other way.

biological target: Relaxin receptor 1 (Homo sapiens) (UniProt Q9HBX9); experiment: qHTS Assay for Agonists of the Relaxin Receptor RXFP1: RXFP1 Hit Validation; conditions: HEK293T-RXFP1 cAMP TR-FRET, 30 min; series mostly up to 115 µM; activation: at the top concentration; also: nearly all actives have a fitted effect of over 65% in size;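 as to activation: cAMP rise lowers the TR-FRET signal in lysed cells with PDE4 inhibitor present; 0% = buffer-only basal and 100% = 29 nM porcine relaxin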
Potency is read from the fitted curve at half-maximal effect.

Sequence of Relaxin receptor 1 (Homo sapiens) (Q9HBX9 whole entry, looked up): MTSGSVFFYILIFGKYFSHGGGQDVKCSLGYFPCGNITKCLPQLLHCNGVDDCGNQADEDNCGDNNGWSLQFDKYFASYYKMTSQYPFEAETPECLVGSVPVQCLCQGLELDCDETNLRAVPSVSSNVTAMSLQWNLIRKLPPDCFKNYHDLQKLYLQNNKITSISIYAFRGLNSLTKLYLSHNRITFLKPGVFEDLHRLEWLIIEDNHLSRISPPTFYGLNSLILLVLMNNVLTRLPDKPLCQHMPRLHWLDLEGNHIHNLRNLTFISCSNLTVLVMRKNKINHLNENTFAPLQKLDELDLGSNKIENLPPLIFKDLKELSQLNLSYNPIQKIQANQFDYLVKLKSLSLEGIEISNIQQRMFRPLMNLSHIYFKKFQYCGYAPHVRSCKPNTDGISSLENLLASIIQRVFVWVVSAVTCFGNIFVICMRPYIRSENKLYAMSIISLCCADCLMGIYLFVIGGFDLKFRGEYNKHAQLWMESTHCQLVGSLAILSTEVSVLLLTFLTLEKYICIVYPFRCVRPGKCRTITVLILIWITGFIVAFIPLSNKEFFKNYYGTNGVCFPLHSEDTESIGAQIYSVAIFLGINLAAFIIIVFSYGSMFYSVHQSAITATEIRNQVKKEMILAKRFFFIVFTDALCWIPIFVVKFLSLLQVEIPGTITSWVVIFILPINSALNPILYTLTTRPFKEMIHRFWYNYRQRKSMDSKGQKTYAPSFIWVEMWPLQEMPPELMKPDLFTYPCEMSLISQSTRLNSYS

activation, inactive:
CCN(CC)S(=O)(=O)c1ccc(N2CCOCC2)c(NC(=O)c2cc([N+](=O)[O-])ccc2Cl)c1 14.6%
CC1C/C(=N\NC(N)=S)c2cc(Cl)ccc2S1 (stereo unspecified) 5.78%
COc1ccc(/C=C2/SC(=O)N(CCC(=O)Nc3ccc(C)cc3)C2=O)cc1OC -69.1%
CC(=O)Nc1c2c3c(cccc3n(C)c1=O)C(=O)c1ccccc1-2 24.1% [at 45 µM]
CC(C)C(=O)Nc1ccc(Nc2ccccc2)cc1 -7.21%
CCC(=O)Nc1ccc(-n2nnnc2SCC(=O)NNC(=O)c2ccco2)cc1 -4.13%
CC(C(=O)Nc1cccnc1)n1cc([N+](=O)[O-])cn1 (stereo unspecified) 25.3%
COc1ccc(Nc2ncc(C#N)c(N)n2)c(OC)c1 -3.23%
Cc1ccc(CNC(=O)CCc2nnc3ccc(N4CCC5(CC4)OCCO5)nn23)cc1 25.6%
CN(C)CCCn1c(SCC(=O)Nc2nc(-c3cccc(Br)c3)cs2)nc2ccccc2c1=O -5.83%
O=C1CN(c2nc3ccccc3n3cnnc23)CC(=O)N1CCc1ccccc1 13.4% [at 45 µM]
Cc1ccc(C(=O)Nc2cccc(C(F)(F)F)c2)cc1NC(=O)c1cnnc2ccccc12 7.81%
COc1ccc(NC(=O)CSc2nc(-c3ccc(C)cc3)cc(C(F)(F)F)c2C#N)cc1 26.7% [at 45 µM]
COCCNC(=O)C(OC(=O)c1nsc(Cl)c1Cl)C(C)C (stereo unspecified) 24.3%
O=C(Nc1ccccc1C(=O)N1CCNCC1)c1ccco1 -3.15% [at 125 µM]
CCn1c(=O)c2sccc2n2c(CCCC(=O)NCc3cccnc3)nnc12 28.5%
Cc1cccn2c(=O)c3cc(C(=O)NCCN4CCOCC4)c(=N)n(CCCN4CCOCC4)c3nc12 20.9%
O=C(Nc1ccccc1C(=O)Nc1ccccc1)c1ccco1 -9.11% [at 125 µM]
Cc1cc(C)c(C(=O)CSc2n[nH]c(=O)n2C2CC2)cc1C -3.14%
O=C(Nc1ccccc1C(=O)NCCN1CCOCC1)c1ccco1 -0.806% [at 125 µM]
CCn1c(=O)c2cc(C(=O)Nc3cccc(C(C)=O)c3)sc2c2ccccc21 7.81%
CC(C)n1c(CN2CCN(C(=O)c3ccco3)CC2)nc2c1c(=O)n(C)c(=O)n2C 28.8%
O=C(O)c1ccc(N2C(=O)c3cccc4c(C(=O)O)ccc(c34)C2=O)cc1 27.2% [at 45 µM]
Cc1cc2nc3ccc(=[N+](C)C)cc-3sc2cc1N -10.4%

Potency, active:
Cn1c(N)c(C(=O)CSc2nn(-c3ccc(F)cc3)c(=S)s2)c(=O)n(C)c1=O 21.8 µM
Brc1ccc2ncnc(NCc3cccnc3)c2c1 38.9 µM
O=C(Nc1cccc(C(F)(F)F)c1)c1ccccc1NC(=O)C1CCCCC1 11.9 µM
CCc1ccc2n(-c3ccc(OC)cc3)c([S-])c(C(=O)Nc3cc(C)cc(C)c3)[n+]2c1 24.5 µM
C=C[C@@]1(C)CC(=O)[C@]2(O)[C@@]3(C)[C@@H](O)CCC(C)(C)[C@@H]3[C@H](O)[C@H](OC(C)=O)[C@@]2(C)O1 0.0388 µM
Cc1ccnc(NS(=O)(=O)c2ccc(N3C(=O)c4ccccc4C3=O)cc2)n1 18.8 µM
CC1(C)Cc2c(sc3c2c2ncnn2c2nnc(SCC(=O)NCc4ccco4)n32)CO1 6.16 µM
CCN(CC)S(=O)(=O)c1ccc(C)c(NC(=O)Cn2cnc3cc([N+](=O)[O-])ccc3c2=O)c1 38.9 µM
O=C(Oc1ccccc1)Oc1ccc2c(c1)oc(=O)c1ccccc12 21.8 µM
O=c1oc2cc(O)c(Cl)cc2c2ccccc12 6.9 µM
CC(=O)c1sc(NC(=O)C(C)C)nc1C 15.4 µM
COC(=O)c1nc2ccc(N3CCOCC3)cc2c(C)c1C(=O)OC 34.6 µM
